Data: ChEMBL document CHEMBL1157539, “Thousands of chemical starting points for antimalarial lead identification” (Nature, 2010)

Tested on: Plasmodium falciparum
Test: GSK_TCMDC: Inhibition of Plasmodium falciparum 3D7 in whole red blood cells, using parasite LDH activity as an index of growth. Test compounds present at 2uM
Type: functional

Row | Structure (SMILES) | Inhibition [%]
1 | COc1cc(CCN(C)Cc2ccc(OC)c(OC)c2)ccc1NC(=O)c1cccc2c(O)c3cccc(F)c3nc12 | 100
2 | Clc1ncnc2ncn(Cc3cccc(Br)c3)c12 | 91
3 | CCCN1CCN(c2ccccc2NS(=O)(=O)c2ccc(C(=O)Nc3ccc(Cl)cc3)cc2)CC1.O=C(O)C(F)(F)F | 84
4 | Cc1ccc2c(N/N=C/c3ccccc3[N+](=O)[O-])cc(C)nc2c1 | 100
5 | O=C(C=Cc1ccc(Cl)c(Cl)c1)NCCCCCN1CCC(CCCNC(=O)/C=C/c2ccccc2)CC1 | 96
6 | CN(C)CCNCc1ccc(-c2ccc3c(Nc4ccc(Cl)cc4F)ccnc3c2)o1 | 99
7 | CC(C)Oc1cc2c(cc1NS(=O)(=O)c1ccc(-c3ccc(Cl)cc3)cc1)CCN(C)CC2.Cl | 99
8 | Cc1cc(Nc2ccc(C)c(C)c2)n2nc(C)nc2n1 | 95
9 | CCN(c1cc(C)nc(Nc2ccc(Cl)cc2)n1)[C@H]1CCN(Cc2ccccc2)C1 | 94
10 | Cl.Clc1ccc(OCCC2CCN(CCCCCCCN3CCC(CCOc4ccc(Cl)c(Cl)c4)CC3)CC2)cc1Cl | 99
11 | COc1ccccc1N1CCN(C(C(=O)NCc2ccc3c(c2)OCO3)c2ccc(C)cc2)CC1 (stereo not given) | 85
12 | Cn1nc(-c2ccc(NC(=O)Nc3cc(C(F)(F)F)ccc3F)c(F)c2)c2cnc(NCCCn3ccnc3)nc21.O=C(O)C(F)(F)F | 100
13 | COc1cccc2c(N/N=C/c3cccc([N+](=O)[O-])c3)ccnc12 | 100
14 | CCc1sc(-c2cc(Cl)ccc2OC)nc1C(=O)NCCN1CCCCC1.O=C(O)C(F)(F)F | 100
15 | COc1cc(NC(=O)N2CCOC(CCN3CCC(c4ccccc4)CC3)(c3ccc(Cl)c(Cl)c3)C2)cc(OC)c1OC (stereo not given) | 93
16 | COCCNC(=O)C(CNC(=O)c1ccc2c(c1)OCO2)NC(=O)c1ccc(-c2ccccc2)cc1 (stereo not given) | 90
17 | COc1cc2ccccc2c(OC)c1CNCCCCCCNCc1c(OC)cc2ccccc2c1OC.CS(=O)(=O)O | 93
18 | COc1ccc2nccc([C@@H](O)CN3CCC(NC(=O)/C=C/c4cc([N+](=O)[O-])ccc4OC)CC3)c2c1 | 99

Row | Structure (SMILES) | Inhibition [%]
19 | Nc1nccc2ccc(OC3CCCCC3)cc12.O=CO | 98
20 | O=C(Nc1cccc(-c2cccc(-c3nc4cc(C(F)(F)F)ccc4[nH]3)c2)c1)c1c[nH]cn1 | 100
21 | COc1cc2nc(N[C@@H](CO)c3ccccc3)nc(NCc3ccccc3)c2cc1OC | 100
22 | CS(=O)(=O)N(c1ccccc1)c1cc(C(=O)N[C@@H](Cc2ccccc2)[C@H](O)CNC2CC2)cc(N2CCCC2=O)c1 | 100
23 | CCN(CC)CCN(CCN(CC)CC)c1ccc(-c2nc3cc(Cl)c(Cl)cc3[nH]2)cc1 | 100
24 | COc1ccc(NC(=O)/C=C/c2ccc(Oc3ccccc3Cl)c([N+](=O)[O-])c2)cc1OCCN(C(C)C)C(C)C | 99
25 | Cc1ccc(NC(=O)c2cccc(CN3CCCN(Cc4cccc(O)c4)CC3)c2)cc1.O=C(O)C(F)(F)F | 82
26 | N#Cc1ccc(-c2nc3c(N4CCCC4)cccc3n2CCNCc2ccccc2)cc1.O=C(O)C(F)(F)F | 100
27 | N#CC(c1ccc(Cl)cc1)c1ccc2c(C(F)(F)F)cc(C(F)(F)F)nc2n1 (stereo not given) | 97
28 | COc1ccc2nccc(N3CCCN(CCNCc4ccc5c(n4)NC(=O)CS5)CC3)c2n1.Cl | 100
29 | O=C(/C=C/c1ccc(Cl)c(Cl)c1)NCCCCCN1CCCC(C(=O)Nc2ccc(Cl)cc2)C1 (stereo not given) | 98
30 | COc1ccc(CNCCCCCCNCCc2ccc(Cl)cc2)cc1OC.Cl | 96
31 | CS(=O)(=O)c1ccc(CNCc2ccc(-c3ccc(-c4nc5cc(C(F)(F)F)ccc5[nH]4)cc3)cc2)cc1.O=C(O)C(F)(F)F | 100
32 | O=C(NCCCCN1CCC(c2ccc3c(c2OCCCO)CCCC3)CC1)c1ccc(-c2ccc(C(F)(F)F)cc2)cc1 | 83
33 | COc1ccc(-c2cnn3ccc(Nc4cc(OC)c(OC)c(OC)c4)nc23)cc1OC | 98
34 | CCN(CC)CCN(Cc1ccc(-c2ccc(C(F)(F)F)cc2)cc1)C(=O)Cn1c(CCc2cccc(F)c2F)nc(=O)c2sccc21.O=C(O)C(O)C(O)C(=O)O | 96
35 | NC1CCN(Cc2ccc(-c3cccc(-c4nc5ccccc5[nH]4)c3)cc2)C1.O=C(O)C(F)(F)F (stereo not given) | 98
